The whole screen tested about 330,000 compounds, of which about 1,900 (0.58%) were called active. Another 4% or so got no clear call; they are omitted. Not all results are given here. Entries with a potency or affinity are not part of this list. Unmarked numbers belong to inactive results. No stated cut-off is given here; in the data, inconclusive means inhibition above about 70% without an active follow-up result; inactive means below that.

This experiment can be described thus: M. tuberculosis growth inhibition, HTS (AID 449762).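 Further: bacterial growth assessed after seven days of incubation.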 The following applies: M. tuberculosis H37Rv growth inhibition, 7H9 media; at 25 µM; active compounds read high.
Regarding `CCN1CCc2nc(NC(=O)Cc3ccc4c(c3)OCCO4)sc2C1`, the inhibition was -17.6%.

As to `CC(C)NC(=O)CCCN1C(=O)c2ccccc2Sc2ncccc21`, the inhibition is 1.48%.

On to `O=C(O)c1cc(-c2ccncc2)nc2ccc(S(=O)(=O)N3CCOCC3)cc12`, for which the inhibition was 3.61%.

For the compound `O=C(Nc1ccc(N2CCCC2)c(Cl)c1)c1cccs1`, the inhibition was 7.74%.

With `O=C(NC(=S)Nc1ccc(N2CCOCC2)c(Cl)c1)c1cccs1`, the inhibition is 3.13%.

Consider `COc1ccc2c(c1)[C@H]1[C@H](CO2)[C@H](c2ccccc2)[C@]2(C)C(=O)Nc3ccc(C)cc3C(=O)N12`, for which the inhibition was 1.01%.

As to `COc1ccc2c(c1)C(=O)N1[C@H]3c4cc(OC)ccc4OC[C@@H]3[C@H](c3ccccc3)[C@]1(C)C(=O)N2`, the inhibition is 1.44%.

With `O=c1c2cccc3c2c(nn1-c1ccccc1)-c1ccccc1-3`, the inhibition is -2.02%.

In the case of `COc1cccc(NC(=O)CN(C)C(=O)c2c(C)nn(CC(C)C)c2Cl)c1`, the inhibition is -7.79%.

On to `O=C(COc1ccc(Cl)cc1)OCc1csc(Nc2ccccc2)n1`, for which the inhibition is 4.58%.

Regarding `O=C(COc1ccccc1)OCc1csc(Nc2ccccc2)n1`, the inhibition was 11.3%.

Consider `CC1CCCC(NC(=O)COC(=O)c2ccc(Br)o2)C1C` (centres undefined), for which the inhibition is 10.4%.

In the case of `COCCN(C(=O)c1cc(-c2ccncc2)nc2ccccc12)c1c(N)n(CC(C)C)c(=O)[nH]c1=O`, the inhibition was -4.69%.

With `C=C(C)C1Cc2c(C)nn(-c3ccccc3)c2C1` (centres undefined), the inhibition is 5.29%.

On to `C=C(C)C1Cc2c(C)nn(-c3cccc4ccccc34)c2C1` (centres undefined), for which the inhibition was 40.9%.

For `CC(c1ccccc1)N1C(=O)C2C3C=CC(C4CC34)C2C1=O` (centres undefined), the inhibition is 0.61%.

As to `CCN=C1NN=C(c2cc(C)n(Cc3ccco3)c2C)CS1`, the inhibition was -1.01%.

For `Cc1cc(C2=NNC(=NC3CC3)SC2)c(C)n1Cc1ccco1`, the inhibition was 63.5%.

In the case of `CCCCn1c(CN2CCN(c3cccc(Cl)c3)CC2)nc2c1c(=O)[nH]c(=O)n2C`, the inhibition is 62.7%.

With `CC1CCCN(C2(O)C(=O)Nc3ccc(Br)cc32)C1` (centres undefined), the inhibition is 5.15%.

As for `COCCN(C(=O)COC(=O)c1cc2ccccc2cc1OC)c1c(N)n(Cc2ccccc2)c(=O)[nH]c1=O`, the inhibition was -2.06%.

As to `COc1ccccc1OCC(=O)Nc1ccc(C(N)=O)cc1`, the inhibition was -3.41%.

For the compound `CC(=Nc1cccc(O)c1)c1sc2ccccc2c1O`, the inhibition was 11.9%.

Consider `CCCn1nc(C(=O)Nc2ccc(S(=O)(=O)Nc3nccs3)cc2)c2ccccc2c1=O`, for which the inhibition is 8.73%.

For `O=C(Nc1ccccc1F)Nc1ccccc1Br`, the inhibition is 4.25%.

On to `CCOc1ccc(Br)cc1/C(C)=N\NC1=NCCN1`, for which the inhibition was -0.3%.

On to `COc1ccc(Br)cc1/C(C)=N/NC1=NCCN1`, for which the inhibition was 1.92%.

Consider `CC(C)OCCCN1CC(=O)N2C(c3cccc([N+](=O)[O-])c3)c3[nH]c4ccccc4c3C[C@H]2C1=O` (some centres undefined), for which the inhibition was 19.4%.

As to `CCCc1cc(-c2nc(N)ncc2-c2csc(C)n2)c(O)cc1OC`, the inhibition was -5.66%.

On to `CCc1cc(-c2nc(N)ncc2-c2ccc(Br)cc2)c(O)cc1OC`, for which the inhibition was 14.9%.

Consider `CC(C)C(=O)Nc1nc2ccc(S(C)(=O)=O)cc2s1`, for which the inhibition is 4.62%.

As for `O=C(O)c1ccc(-n2c(-c3ccccc3)n[nH]c2=S)cc1`, the inhibition is -4.35%.

With `Cc1ccccc1CN1CCN(Cc2ccccc2)CC1`, the inhibition is -6.4%.

For the compound `CCN1CCN(Cc2ccccc2C)CC1`, the inhibition is -5.92%.

As to `CCOC(=O)Cc1csc(SCc2nc3ccccc3c(=O)[nH]2)n1`, the inhibition was -2.6%.

Turning to `CSC(=S)N/N=C/c1ccc(Br)cc1`, the inhibition was 57.5%.

Regarding `CSC(=S)N/N=C/c1ccc(N(C)C)cc1`, the inhibition is 3.05%.

Turning to `COc1ccccc1N1C(=O)CC(N(O)c2ccccc2)C1=O` (centres undefined), the inhibition was 7.06%.

As to `COc1ccccc1N(O)C1CC(=O)N(c2ccc(F)cc2)C1=O` (centres undefined), the inhibition was 10.9%.

Take `S=C(N/N=C/c1ccc(Cl)cc1)N1CCOCC1`: the inhibition was 10.7%.

As for `Cc1ccc(/C=N/NC(=S)N2CCOCC2)cc1`, the inhibition was -4.55%.

In the case of `N#Cc1c(N)nc(Sc2ccc(Cl)cc2)c(C#N)c1-c1ccccc1Cl`, the inhibition was 7.13%.

`O=C(O)CCCNS(=O)(=O)Cc1ccccc1`: the inhibition was 2.38%.

As to `COc1cc(OC)nc(Oc2ccccc2C(=O)Oc2ccccc2Cl)n1`, the inhibition is 3.91%.

As to `COc1cc(OC)nc(Oc2ccccc2C(=O)Oc2ccc(C)cc2)n1`, the inhibition is -5.69%.

Turning to `O=C(NCc1ccccc1)N1CCC(CO)(Cc2cccc(F)c2)CC1`, the inhibition was 1.55%.

Regarding `CC(=O)c1sc(NC(=O)c2c(F)cccc2F)nc1-c1ccccc1`, the inhibition is 3.31%.

Consider `CCCOc1ccc(NC2=CC(=O)CC(C)(C)C2)cc1`, for which the inhibition is 0.84%.

Take `CCCCCOc1ccc(NS(C)(=O)=O)cc1`: the inhibition was -0.68%.

For the compound `COc1ccccc1NS(=O)(=O)c1ccc(O)c(C(=O)OCc2cccc([N+](=O)[O-])c2)c1`, the inhibition is -3.81%.

On to `O=C(NCC1CCCO1)C(c1cccs1)N(Cc1ccccc1)C(=O)c1ccc(-c2ccccc2)[nH]1` (centres undefined), for which the inhibition was 14.9%.

In the case of `O=C(NCC1CCCO1)C(c1cccs1)N(Cc1cccs1)C(=O)c1ccc(-c2ccccc2)[nH]1` (centres undefined), the inhibition is 0.19%.

For the compound `COc1cc(NC(=S)NCCCO)c(OC)cc1Cl`, the inhibition was -4.61%.

For the compound `CC(=O)c1ccc(C(=O)N2CCCC(CCC(=O)N(C)CCc3ccccn3)C2)s1` (centres undefined), the inhibition is -4.61%.

In the case of `Cc1c(CN2CCC(CO)(Cc3ccccc3)CC2)c2ccccc2n1C`, the inhibition is -7.19%.

Take `OCC1(Cc2cccc(C(F)(F)F)c2)CCN(Cc2cc(F)cc(F)c2)CC1`: the inhibition is 14%.

As to `O=C(CN(C(=O)CCC(=O)Nc1nccs1)c1ccc(F)cc1)NCc1ccccc1`, the inhibition was -3.51%.

In the case of `CCOC(=O)Cn1cc(-c2ccccc2)nn1`, the inhibition is -3.68%.

On to `O=c1cc(O)c2sc3nc(-c4ccccc4)cc(C(F)(F)F)c3c2[nH]1`, for which the inhibition is 5.22%.

For the compound `Cc1cc(C(F)(F)F)c2c(n1)sc1c(O)cc(=O)[nH]c12`, the inhibition was -2.51%.

In the case of `COc1cc(/C=C2\SC(=S)N(N3CCOCC3)C2=O)cc(OC)c1OC`, the inhibition is 3.16%.

With `Cc1ccc(C(C)C)c(OCC(=O)NS(=O)(=O)c2ccc(Cl)cc2)c1`, the inhibition is -3.31%.

`O=C(c1ccccc1)N1CCN2C(=O)c3ccccc3C12c1ccc(Cl)cc1` (centres undefined): the inhibition is 4.61%.

On to `Cc1ccc(C(=O)N2CCN3C(=O)c4ccccc4C23c2ccc(Cl)cc2)cc1` (centres undefined), for which the inhibition is 13.6%.

On to `COc1cccc(NC(=O)Nc2ccc(Br)cn2)c1`, for which the inhibition is 4.97%.

As to `Cc1[nH][nH]c(=O)c1N=Nc1ccc(Cl)cc1`, the inhibition was -1.91%.

`O=c1cc(CSCc2ccc(Cl)cc2)[nH]c(=O)[nH]1`: the inhibition was -3.47%.

Turning to `CCCNC(=O)c1onc(CSc2ccc(Cl)cc2)c1C(=O)NCCOC`, the inhibition was -3.57%.

As to `Nn1c(SCc2ccc([N+](=O)[O-])cc2)nc2ccccc2c1=O`, the inhibition was 16.5%.

As to `Nc1c(C(=O)OCC2CCCO2)c2nc3ccccc3nc2n1C1CCCCC1` (centres undefined), the inhibition was 1.24%.

With `CCCCn1c(N)c(C(=O)OCC2CCCO2)c2nc3ccccc3nc21` (centres undefined), the inhibition was 15.8%.

In the case of `CCc1ccccc1N(CC(=O)NC1CCCCC1)C(=O)CNC(=O)c1ccco1`, the inhibition was 2.96%.

Regarding `O=C(NCc1ccco1)C1CCCN(c2ncnc3c2nc2n3CCCCC2)C1` (centres undefined), the inhibition was 1.1%.

As to `O=C(O)C1CCN(S(=O)(=O)c2cccc3nsnc23)CC1`, the inhibition was 0.03%.

In the case of `Cc1c(C(=O)NC(=S)NCC(C)C)oc2ccccc12`, the inhibition was -6.41%.

With `COc1ccc(C2c3ccc4ccccc4c3Oc3ncn(CCO)c(=N)c32)cc1OC` (centres undefined), the inhibition is 6.98%.

For the compound `COc1ccccc1C1c2ccc3ccccc3c2Oc2ncn(CCCO)c(=N)c21` (centres undefined), the inhibition was 5.41%.

As to `COC(=O)Cn1c(C)nc([N+](=O)[O-])c1Br`, the inhibition is 0.3%.

In the case of `Cc1c(Br)c([N+](=O)[O-])nn1CC(=O)c1ccccc1`, the inhibition is -1.84%.

As to `Cc1ccc(S(=O)(=O)NC(Cc2ccc(Cl)cc2)C(=O)O)cc1` (centres undefined), the inhibition was 4.83%.

Regarding `COc1ccccc1-c1c(C)oc2c(CN3CCOCC3)c(O)ccc2c1=O`, the inhibition is 0.75%.

As to `COc1ccc(Br)cc1/C=N/NC(=O)c1cc(OC)c(OC)c(OC)c1`, the inhibition is -3.85%.

For `COc1cc(C(=O)N/N=C/c2ccsc2C)cc(OC)c1OC`, the inhibition was 17.9%.

In the case of `Cc1ccc(CCNC(=O)C2CCN(S(=O)(=O)c3ccc4nc5c(c(C(=O)O)c4c3)CCCC5)CC2)cc1`, the inhibition was -1.27%.

As for `Cc1nc2ncnn2c(Nc2ccc3c(c2)OCCO3)c1C`, the inhibition was 6.9%.

On to `COc1ccc(NC(=O)COC(=O)CCC2CCCCC2)cc1`, for which the inhibition was 8.09%.

In the case of `COc1ccc(Cl)c2sc(N3CCN(C(=O)C4=COCCO4)CC3)nc12`, the inhibition was 35.6%.

On to `O=C(C1=COCCO1)N1CCN(c2nc3ccc([N+](=O)[O-])cc3s2)CC1`, for which the inhibition was 1.78%.

Take `COc1ccc(NC(=O)COC(=O)/C=C/c2ccccc2[N+](=O)[O-])cc1OC`: the inhibition is 0.41%.

With `Cc1sc2ncn(CC(=O)N3CCN(c4ccccn4)CC3)c(=O)c2c1S(=O)(=O)N1CCCCC1`, the inhibition was -2.75%.

For the compound `FC(F)(F)c1ccc2c(c1)N(CCCN1CCN(CCCl)CC1)c1ccccc1S2`, the inhibition is 4.41%.

As to `CN1CCN(CCCN2c3ccccc3Sc3ccc(S(=O)(=O)N(C)C)cc32)CC1`, the inhibition is 7.63%.

Consider `CS(=O)(=O)c1ccc(Cl)c(NC(=O)C2CC(=O)N(Cc3ccco3)C2)c1` (centres undefined), for which the inhibition was 3.6%.

On to `S=C(NC1CCCC1)N1CCN(c2ccccn2)CC1`, for which the inhibition is -3.07%.

As usually defined, the inhibition is the change of the read-out against control, counted positive when it falls.

(Values after PubChem BioAssay AID449762 (Southern Research Specialized Biocontainment Screening …, 2010).)
